FUS suppressor – qHTS for Suppressors of FUS Proteinopathy: Primary screen using FUS-linked yeast assay; Potency, µM (top dose mostly 76.6 µM), hits mostly activators; S. cerevisiae FUS-expressing, growth rescue, OD600, 24 h; 0.24% of 390,000 active; AID 1347120, 2019;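 also: potency is read from the fitted curve at half-maximal effect; plate controls were DMSO vehicle for no effect and reference control for full effect; nearly all actives have a fitted effect of over 55% in size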
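Compound concentration series was pinned onto galactose-induced FUS-expressing yeast seeded at OD 0.005. Plates sat 24hr at 30C; absorbance at 600 nm gave growth. DMSO served as background control.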
ELG1 DNA repair – qHTS screen for small molecules that inhibit ELG1-dependent DNA repair in human embryonic kidney (HEK293T) cells expressing luciferase-tagged ELG1. HEK293T ELG1-luciferase reporter, luminescence, 16 h; DNA damage induced by 5-fluorouridine. Potency, µM (doses to about 46.1 µM), inactives show top-dose activity change, negative = inhibition, most hits filed as inhibitors. 2.3% of 330,000 active. AID 504467, 2011; also: potency is read from the fitted curve at half-maximal effect; % is scaled to controls: 0 for no effect and ±100 for the full control effect; nearly all actives have a fitted effect of over 55% in size
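5-Fluorouridine DNA damage + compound/DMSO, 2,000 cells/well, 16 h, 37 °C/5% CO2. ONE-Glo, 30 min RT, luminescence. Readout = decrease in reporter signal.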
TRPV1 potentiator – HTS Assay for Compounds that Act as Potentiators of the Vanilloid Receptor 1; TRPV1-expressing cells, Fluo-8 calcium influx, capsaicin EC20 potentiation; potentiation, % at 8.33 µM; 0.02% of 320,000 active; AID 540277, 2011; in the data active = potentiation above about 80%; inconclusive = between about 30% and that limit; also: 0% is about no effect
Target sequence (Q8NER1 whole entry, looked up): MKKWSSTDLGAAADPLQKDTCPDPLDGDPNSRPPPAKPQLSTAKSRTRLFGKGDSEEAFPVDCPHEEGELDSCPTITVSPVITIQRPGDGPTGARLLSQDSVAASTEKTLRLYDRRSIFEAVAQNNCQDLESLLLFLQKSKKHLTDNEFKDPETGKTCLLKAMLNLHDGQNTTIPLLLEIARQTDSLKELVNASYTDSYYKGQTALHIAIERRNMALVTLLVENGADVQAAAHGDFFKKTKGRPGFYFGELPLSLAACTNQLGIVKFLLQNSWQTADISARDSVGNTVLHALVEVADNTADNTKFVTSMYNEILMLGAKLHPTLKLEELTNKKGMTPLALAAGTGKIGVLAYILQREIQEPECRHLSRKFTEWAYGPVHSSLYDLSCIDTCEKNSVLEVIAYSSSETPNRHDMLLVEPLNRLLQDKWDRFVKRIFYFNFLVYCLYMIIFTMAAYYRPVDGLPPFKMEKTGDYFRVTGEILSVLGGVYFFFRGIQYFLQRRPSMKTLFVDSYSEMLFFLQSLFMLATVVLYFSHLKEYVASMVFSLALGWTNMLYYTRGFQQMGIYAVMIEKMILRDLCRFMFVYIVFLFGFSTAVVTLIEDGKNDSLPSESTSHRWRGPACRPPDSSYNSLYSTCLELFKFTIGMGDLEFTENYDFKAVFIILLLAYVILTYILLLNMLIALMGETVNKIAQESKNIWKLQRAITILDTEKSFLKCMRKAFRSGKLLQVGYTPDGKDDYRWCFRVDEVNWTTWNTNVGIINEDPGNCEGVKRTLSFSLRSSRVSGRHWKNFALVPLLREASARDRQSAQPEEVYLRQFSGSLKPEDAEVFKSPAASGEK
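TRPV1-expressing cells were cultured overnight at 35.5C and loaded with Fluo-8 calcium dye for 40 to 90 min at room temperature. After a 10 s baseline, compound was added and calcium influx was read kinetically for 3 min (ex 480/em 520 nm).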
Giardia killer – Small Molecules that selectively kill Giardia lamblia: qHTS. Giardia lamblia trophozoite viability. activity change, % at 7.66 µM, hits read low. 0.15% of 340,000 active; in the data active = activity change below about -80%; inconclusive = between about -30% and that limit;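 also: parasites exposed to compound for two days anaerobically before the ATP read; % is scaled to controls: 0 for no effect and ±100 for the full control effect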
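Anaerobic 48 hrs incubation at 37 deg C of 100 trophozoites/well with test compounds; ATPLite 1-Step luminescence, 15-30 min RT, reports cellular ATP as viability.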
TRPV1 agonist – HTS Assay for Compounds that Act as Agonists of the Vanilloid Receptor 1; Transient receptor potential cation channel subfamily V member 1 (Homo sapiens), Q8NER1; TRPV1-expressing cells, Fluo-8 calcium influx, agonist mode; activation, % at 8.33 µM; 0.19% of 320,000 active; AID 540275, 2011; in the data active = activation above about 80%; inconclusive = between about 30% and that limit; also: 0% is about no effect
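Fluo-8 calcium influx in TRPV1-expressing cells, kinetic read (ex 480/em 520 nm). Compound added and read 3 min for agonist activity, followed by capsaicin at EC20 final and 2 min further read for enhancement.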
An asterisk follows results filed as active; i = inactive; ? = inconclusive; . = no result shown. Sampled rows, rich in hits. Any-hit rate of the full collection: about 2.3%. Unless noted, calls follow the shape of the dose curve; as a rule, active = well fitted curve in the direction sought with a large enough effect; inconclusive = small, poorly fitted or top-dose-only effect, or another doubt; inactive = no such curve, though single readings can be large; an effect the other way counts as inactive or inconclusive.

SMILES	FUS suppressor	ELG1 DNA repair	TRPV1 potentiator	Giardia killer	TRPV1 agonist
CCCNC(=O)c1ccc(N2CCC3(CC2)CC(c2ccccc2)=NO3)c(NC(=O)c2ccccc2)c1	?	6.51µM*	?	15.2	-2.0
Cc1ccc(NC(=O)CN2CCN(Cc3ccccc3)CC2)c(Br)c1	i	20.6µM*	1.2	-6.0	13.2
O=C(CN(Cc1ccco1)C(=O)c1ccc(F)cc1)Nc1ccccc1Br	i	0.0%	.	5.5	.
COc1cc(-c2nc(-c3ccccc3)c(-c3cc([N+](=O)[O-])ccc3C)[nH]2)cc(OC)c1OC	i	7.31µM*	17.2	-13.3	1.9
Cc1ccc(S(=O)(=O)N2CCN(S(=O)(=O)N3CCCCC3)CC2)c(C)c1	i	16.4µM*	-7.8	1.4	17.8
CCC(C)(C)c1ccc(OCCCC[n+]2ccccc2)c(C(C)(C)CC)c1	i	18.3µM*	-17.5	3.5	10.7
COc1ccc(CN(C)C(=O)/C=C/c2ccc(S(=O)(=O)N3CCOCC3)cc2)cc1F	i	23.1µM*	2.1	-15.0	17.5
Cc1ccc(NC(=S)NCC23C=CC(O2)C2C(=O)N(c4ccc(C)cc4)C(=O)C23)cc1 (configuration not stated)	.	-14.6%	0.8	-0.7	0.9
COc1ccccc1NC(=O)CN1CCN(CC(=O)Nc2ccccc2Cl)CC1	i	0.2%	4.1	-27.7	-1.8
CCOc1cc(NC(=S)NCC2CCCO2)c(OCC)cc1NC(=O)c1ccc(OC)cc1 (configuration not stated)	.	13µM*	-11.8	-3.4	?
CCOc1ccc(CC(=O)Nc2sc(Cc3ccccc3)c(C)c2C(N)=O)cc1OCC	14.1µM*	?	1.9	9.3	-1.1
COc1ccc(C(=O)Nc2ccc(OCc3cc(=O)n4ccccc4n3)cc2)cc1	i	.	.	.	.
CC1CCN(c2ccc(NC(=O)c3ccc([N+](=O)[O-])o3)cc2)CC1	i	?	-0.6	?	?
COc1ccccc1CN(C(=O)Cc1cccs1)C(C(=O)NC1CCCC1)c1ccncc1 (configuration not stated)	?	-24.4%	-11.0	16.7	7.7
O=C(CSc1n[nH]c(-c2ccccc2Cl)n1)N1CCN(c2ccccc2)CC1	i	.	.	.	.
CC(=O)n1c(Cl)c(NC(=O)CCl)c2ccccc21	i	25.9µM*	5.5	4.4	-1.5
CO[C@H]([C@H](C)/C=C/N(C)C=O)[C@@H](C)C(=O)CC[C@H](C)[C@H](O)[C@H](C)[C@H]1OC(=O)/C=C/C(C)=C/C[C@H](O)C[C@@H]2C=CC[C@@H](C[C@H](OC)[C@@H](C)[C@@H](OC)C[C@@H](OC)[C@@H]1C)O2	14.1µM*	.	.	.	.
Cc1ccc(NC(=O)c2ccc(NC(=O)C3CCCC3)cc2)c(C)c1	.	.	.	6.9	.
CC(=O)Nc1c(C)nn(-c2ccccc2)c1N1CCC(C(=O)Nc2cccc(C(F)(F)F)c2)CC1	i	.	.	.	.
COc1ccc(NC(=O)CN(C)C(=O)c2cc(-c3ccc(Cl)cc3)nc3ccccc23)cc1	i	?	9.3	-9.5	3.9
Cc1ccc(-c2nn(-c3ccc(F)cc3F)c3c2cnc2c(F)cccc23)cc1	i	.	.	.	.
O=C(Nc1cc2c(cc1C(=O)c1ccccc1)OCCO2)c1ccc(Br)cc1	i	.	.	.	.
Cc1ccc(NC(=O)c2ccc(CN3CC(=O)N4CCCCC4C3=O)cc2)cc1 (configuration not stated)	i	.	.	.	.
COc1cc2c(cc1OC)C(COc1ccc3c(C)cc(=O)oc3c1)N(C(=O)c1ccccc1F)CC2 (configuration not stated)	i	.	.	.	.
Cc1cccc(NC(=O)c2c(NC(=O)c3ccco3)sc3c2CCC(C(C)(C)C)C3)c1 (configuration not stated)	i	.	.	.	.
SMILES	FUS suppressor	ELG1 DNA repair	TRPV1 potentiator	Giardia killer	TRPV1 agonist
Cc1cc(C)c(C(=O)/C=C/c2cccc3ccccc23)c(=O)[nH]1	.	14.6µM*	-0.2	-5.3	-0.5
c1ccc2c(c1)oc1c(NCCN3CCOCC3)ncnc12	i	14.6%	1.2	-1.6	5.6
Cc1ccc(C)c(OCc2nc3ccc(S(=O)(=O)Nc4c(C)n(C)n(-c5ccccc5)c4=O)cc3[nH]2)c1	35.5µM*	?	-2.9	9.2	-0.2
COc1ccc(-c2onc(C)c2C)cc1S(=O)(=O)Nc1cc(Cl)ccc1C	i	.	.	.	.
CCc1cccc(C)c1NS(=O)(=O)c1ccc(-n2cccn2)cc1	i	.	.	.	.
CCn1c(SCC(=O)N2CCN(c3ccccc3)CC2)nnc1-c1ccoc1C	i	16.4µM*	.	-16.5	.
COc1ccc(C2=NCCn3c2c2ccc(C(F)(F)F)cc2[n+]3[O-])cc1	i	14.5%	-19.3	-99.1*	10.4
O=[N+]([O-])c1ccc(N2CCN(Cc3ccc([N+](=O)[O-])o3)CC2)cc1	i	-0.4%	-7.2	?	-0.7
O=C(N/N=C/c1cc(Cl)ccc1O)c1ccncc1	i	14.6µM*	-20.2	2.3	?
CC(=O)N/C(=C\c1ccccc1)C(=O)OCc1cccc(S(=O)(=O)N(C)C)c1	i	7.3µM*	0.0	-5.5	6.2
O=C(Nc1ccccc1)N1CCN(c2ccc(C(F)(F)F)cn2)CC1	i	20.6µM*	-24.2	-4.1	?
CCCOc1ccc(CCC(=O)N/N=C/c2ccc([N+](=O)[O-])o2)cc1	i	?	-2.4	-88.0*	23.8
COc1ccc(NC(=O)c2c(-c3ccccc3Cl)noc2C)c(OC)c1	i	18.4µM*	-6.2	-5.8	21.7
Cc1ccc2nc(CSc3nnc(NC(=O)CC(C)C)s3)cc(=O)n2c1	i	.	.	.	.
CCN(CC)S(=O)(=O)c1ccc(N2CCOCC2)c(NC(=O)CC(C)(C)C)c1	i	8.0%	5.6	-8.7	?
CC(=O)c1c(C)[nH]c(C(=O)NC2CCSc3ccccc32)c1C (configuration not stated)	i	5.8µM*	-1.9	2.3	2.6
Cc1ccc(NC(=O)C(=O)NCC(c2cccnc2)N2CCN(Cc3ccccc3)CC2)cc1C (configuration not stated)	i	.	.	.	.
COc1cc(C#Cc2c(-c3cncn3C)n(C)c3ccc(-c4ccc(OC)nc4)cc23)cc(OC)c1	?	7.3µM*	-7.2	-20.2	-0.1
COCc1c(C(=O)N2CCN(S(=O)(=O)c3ccccc3Cl)CC2)oc2ccccc12	i	10µM*	13.5	2.7	13.2
COc1ccc(C(=O)OCc2c(-c3ccccc3)ncc3ccccc23)cc1	?	?	.	-6.5	.

High-throughput results: PubChem BioAssay, National Center for Advancing Translational Sciences (NCATS)
